From PubChem BioAssay
The entries come from a sample that favours hits as a whole.
Pf Dd2 growth: inhibitors of Plasmodium falciparum Dd2 growth | P. falciparum Dd2 growth, SYBR Green, 72 h | Potency, µM (highest dose often 28.9 µM), for inactives: at the highest dose activity, negative = inhibition, usual class: inhibitors | 120,000 compounds, 4.3% hits | AID 1347417; active = well fitted inhibition curve with a large enough effect;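 also: plate controls were DMSO vehicle for no effect and reference drug for full effect; nearly all actives have a fitted effect of over 65% in size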
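Readout: SYBR Green fluorescence, 485 nm excitation, 535 nm emission, after ~16 h lysis at 37C. Before that, Dd2-infected red cells (2.5% hematocrit) grew 72 h with compound, 29 uM top final concentration.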
* hit, by the source's call; i = inactive; [ ] = another dose, or the depositor's remark. Potency is read from the fitted curve at half-maximal effect.

SMILES | Pf Dd2 growth
CN(C)C(=O)N1CCCC(c2nc(-c3ccccc3)no2)CCNC(=O)CC1 (configuration not stated) | 7%
CCc1nc2c(c(-c3ccc(OC)cc3)n1)CCN(Cc1ccc(C(F)(F)F)cc1)CC2 | 11µM*
COCC(=O)N1CC(F)(F)C[C@H]1c1nc(-c2cccnc2)no1 | 10%
O=C1C(N2CCN(S(=O)(=O)c3ccccc3Cl)CC2)CCN1CCc1ccccc1 (configuration not stated) | i
CCOc1ccc(NC(=O)C2CCN(S(=O)(=O)c3c(C)noc3/C=C/c3c(C)cc(C)cc3C)CC2)cc1 | 63%
O=C(c1ccccc1F)N1CCC2(C1)C(=NC1CCCC1)NC(=O)N2c1cccnc1 (configuration not stated) | -1%
CC(C)OCCCNc1nc2c([S+](=O)([O-])c3ccc(Cl)cc3)nnn2c2ccccc12 | 10%
CNC(=O)c1cccc2c1CCN2C(=O)Nc1ccc(C)cc1 | i
COc1cc2c(cc1OC)C(COc1ccc3c(C)cc(=O)oc3c1)N(C(=O)c1ccc(C)cc1)CC2 (configuration not stated) | 11µM*
CN(C)S(=O)(=O)N1CCC2(CC1)CC1C(=O)NCCN1C2 (configuration not stated) | 12%
O=C(Cn1ccnc1)N1CCc2c(n(CCOc3ccccc3)n(-c3ccccc3)c2=O)C1 | 45%
C[C@@H]1C(=O)O[C@H]2[C@H]1CC[C@@]1(C)Cc3sc(NC(=O)c4ccncc4)nc3[C@@H](C)[C@H]21 | i
O=C(c1ccc(Cl)cc1)N1CC2(CCN(CC3CC3)C2)Cc2ccccc21 (configuration not stated) | 6.3µM*
O=S(=O)(c1ccc2c(c1)CCC2)N1CCCC(Cn2c(C3CC3)nc3cccnc32)C1 (configuration not stated) | i
O=C(c1ccccc1Cl)N1CCC2(CC1)C(=O)NCN2Cc1ccc(Cl)cc1 | -24%
COCCc1noc(-c2ccccc2OC2CN(C(=O)C(C)C)C2)n1 | 3.2µM*
O=C([C@@H]1C[C@H](F)CN1S(=O)(=O)c1ccc(F)c(F)c1)N1CCCCC1 | -16%
COc1ccc(CCNC(=O)c2cc3c(=O)[nH]c(C)cn3n2)cc1OC | i
O=C(Nc1ccc2ncnc(N3CCCCC3)c2c1)c1ccc(F)cc1 | i
CN1C(=O)C(CC(=O)N2CCCCC2)=C2CCCCC21 (configuration not stated) | i
O=C([C@H]1O[C@H](CCN2CCN(c3ccccc3)CC2)CC[C@@H]1O)N1CCOCC1 | 2%[44.1 µM]
O=C(Nc1ccc(F)cc1)c1cc2cccnn2n1 | i
Cc1ccc(NC2CCCN(C(=O)CN3CC(=O)NC3=O)C2)cc1C (configuration not stated) | 9%
Cc1ccn2c(Nc3ccc4c(c3)OCO4)c(-c3ccc(N(C)C)cc3)nc2c1 | 13µM*
COc1ccc(CNC(=O)[C@@H]2CCC[C@@H](NCc3cccc(Cl)c3)CN(C)C(=O)C2)cc1 | i
SMILES | Pf Dd2 growth
CC(C)n1cccc1C(=O)N1CC[C@H](N2CCN(C)CC2)[C@H](CCC(=O)O)C1 | 9%
CCS(=O)(=O)Nc1ccc(C2(C(=O)NCc3cccc(C)c3)CCC2)cc1 | -17%
CCCOC(=O)c1c(NC(=O)c2nc3ncccn3n2)sc(C(N)=O)c1C | 3%
Cc1nn(-c2ccc(C(C)C)cc2)c(C)c1[C@@H]1C=C[C@@H](NC(=O)Nc2ccc(Cl)cc2)C1 | -3%
Cc1cc(Cl)ccc1S(=O)(=O)N1CCc2nn(C)c(=O)n2CC1 | i
COc1ccccc1C(=O)N1CCn2c(nnc2C2CCNCC2)C1 | 13%
CN(C)C(=O)c1ccc(OC2CCN(C(=O)C3CCCC3)CC2)nc1 | 19%
CCOCc1nc(C2CCCN(C(=O)c3cnccn3)C2)no1 (configuration not stated) | 54%
Cc1cccc(-c2nocc2CCC(=O)NC2CCN(Cc3ccccc3)CC2)c1 | i
CN1CCC2(CCC1=O)CN(C(=O)Cn1cccnc1=O)CCN2C (configuration not stated) | -5%
CCCc1noc(-c2ccn3c(CNC(=O)c4cc(F)ccc4F)nnc3c2)n1 | -4%
COc1ccc(C2C=C(c3ccccc3)Nc3nc(NC(=O)/C=C/c4ccc(F)cc4)nn32)cc1 (configuration not stated) | 13µM*
O=C(Cn1nc2n(c1=O)CCCC2)Nc1ccc(F)c(Cl)c1 | 31%
COc1cccc([S+](=O)([O-])N2CCc3nc(C4CC4)nc(-c4ccc(Cl)cc4)c3C2)c1 | -20%
COCCn1c(=O)n([C@H]2CCCN(C(=O)CN3CCCC3=O)C2)c2ncccc21 | 5%
CC1(c2cccnc2)N(Cc2ccccc2)C(=O)OC12CCN(C(=O)C1CCC1)CC2 (configuration not stated) | -17%[44.1 µM]
CCOc1ccc(NCc2cccn2-c2nnc(N3CCC(C(=O)NC(C)c4ccccc4)CC3)s2)cc1 (configuration not stated) | i
Cn1cccc1C(=O)N1CCC(n2cnnc2-c2ccccc2)C1 (configuration not stated) | -18%
COc1ccc(CNC(=O)c2ccc3c(c2)N(Cc2cccc(Cl)c2)C(=O)c2ccccc2S3)c(OC)c1 | 11µM*
CC(=O)N1CCC(C2CCN(C(=O)NCCc3ccccc3)C2)CC1 (configuration not stated) | -25%
COc1ccc(CNC(=O)c2cc3c(N4CCSCC4)nc(C)cn3n2)c(OC)c1 | -1%
COc1cccc(-c2cnc3[nH]cc(CC(N)=O)c3c2)c1 | i
NC1(C(=O)N2CCCC(CCc3cccc(C(F)(F)F)c3)C2)CC1 (configuration not stated) | -27%
CCOC(=O)c1cnc2ccc(OC(F)(F)F)cc2c1Nc1ccccc1C(=O)O | 10µM*
COc1ccc(-c2noc(-c3nc(-c4cc(OC)c(OC)c(OC)c4)no3)n2)cc1OC | 33%
SMILES | Pf Dd2 growth
COc1ccccc1-n1cc(C(=O)NC2CCCN(C3CCCCCC3)C2)cn1 (configuration not stated) | -17%
CC1=C(C(N)=O)C(c2ccc(F)cc2)n2nc(-c3ccc(N(C)C)cc3)nc2N1 (configuration not stated) | 10µM*
COc1ccc(NC(=O)CN2C(=O)NC3(CCC(C)CC3)C2=O)cc1OC (configuration not stated) | 0%
CN(CC1CCN(CCc2cccc(F)c2)CC1)C(=O)[C@@H](N)Cc1cnc[nH]1 | -1%
COc1cccc(-c2nc(N3CCCCC3)ncc2C(=O)O)c1 | -12%
O=C(c1ccc2c(c1)N(Cc1ccccc1F)C(=O)c1ccccc1S2=O)N1CCN(c2ccccc2)CC1 (configuration not stated) | -2%
COc1ccccc1-c1cnc(Nc2ccc(CN3CCN(C)CC3)cc2)c2c1CCO2 | 7.1µM*
CCNC(=O)N[C@@H]1C=C[C@@H](c2c(C)nn(-c3ccc(C(C)(C)C)cc3)c2C)C1 | -5%[44.1 µM]
Cc1cccc(NC(=O)COc2ccc3oc4c(c3c2)CCCC4)c1 | 33%
CCOc1ccccc1CNCc1c(C(=O)O)n(Cc2ccccc2)c2cc(OC)ccc12 | -17%
CCOC(=O)c1oc2ccc(S(=O)(=O)n3nc(-c4cc(OCC)c(OCC)c(OCC)c4)cc3N)cc2c1C | 10µM*
COc1ccc(NC(=O)C2CCN(c3cc(C(F)(F)F)ncn3)CC2)cc1OC | 11µM*
